A selection: hits, their analogues and other compounds. The true share with any hit is near 3.6%.
Rango complex inh = Rango-importin beta binding inhibition. Potency, µM (top dose mostly 92.2 µM), without a hit: at the highest dose inhibition of complex formation. Rango CFP/YFP FRET sensor + importin beta, 45 min. actives 0.031% (n = 340,000); calls by dose curve;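 note: potency is the fitted concentration of half-maximal effect; 0% = DMSO wells and 100% = buffer wells lacking importin beta; nearly all actives have a fitted effect of over 15% in size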
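FRET biosensor (snurportin 1 IBB flanked by EYFP and cerulean), 50 nM, with compound 5 min, then 0.125 microM importin beta in PBS, 1 mM DTT, 0.02% Tween-20, 0.1% BSA. CFP/YFP ratio read after 45 min at room temperature; pre-read flags interference.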
VDR inhibitor = vitamin D3 receptor (human) inhibition. P11473. Potency, µM, for inactives: max response, negative = inhibition, usual class: inhibitors. AID 504847. actives 0.93% (n = 400,000). VDR-SRC2-3 peptide fluorescence polarization, 2 h; note: potency is the fitted concentration of half-maximal effect; % is set by controls: 0 for no effect and ±100 for the full control effect
Target sequence (P11473 whole entry, looked up): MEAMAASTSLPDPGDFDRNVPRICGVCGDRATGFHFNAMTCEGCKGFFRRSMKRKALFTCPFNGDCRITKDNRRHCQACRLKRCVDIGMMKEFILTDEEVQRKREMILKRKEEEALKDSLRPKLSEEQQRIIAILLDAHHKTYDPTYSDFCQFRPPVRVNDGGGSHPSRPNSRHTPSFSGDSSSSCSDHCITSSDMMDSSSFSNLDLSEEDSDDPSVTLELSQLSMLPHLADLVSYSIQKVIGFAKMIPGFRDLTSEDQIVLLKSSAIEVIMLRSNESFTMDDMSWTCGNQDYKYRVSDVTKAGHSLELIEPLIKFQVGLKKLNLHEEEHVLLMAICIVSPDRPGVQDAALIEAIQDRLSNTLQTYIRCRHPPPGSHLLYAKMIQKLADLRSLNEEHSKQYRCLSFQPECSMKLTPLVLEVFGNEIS
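Measured by FP: displacement of SRC2-3 coactivator peptide from VDR by library compounds, following a two-hour ambient incubation.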
KAT2A inh = blocks human GCN5L2 histone acetyltransferase; GCN5L2 HAT assay, ThioGlo1 CoA-SH fluorescence; Potency, µM (doses to about 58.9 µM), inactives show at the top dose activity change, negative = inhibition, actives largely listed as inhibitors; actives 0.21% (n = 390,000); AID 504327; note: potency is the fitted concentration of half-maximal effect; % is set by controls: 0 for no effect and ±100 for the full control effect
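Preincubate 20nM GCN5L2 with compound 15 min, RT → add 50uM ThioGlo1 + 75uM H3(1-25) + 70uM acetyl-CoA → read fluorescence 0 and 20 min. Primary qHTS; fluorescent artifacts likely.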
PI5P4Ka inh = inhibitors of human PI5P4K alpha. max response, %. AID 652105. PI5P4Kalpha enzyme, ADP-Glo luminescence, 60 min; stronger effect = lower value. actives 1.2% (n = 330,000); active = max response of -50% or lower; inconclusive = between -30% and -50%; inactive = -30% or higher; note: value at the top dose of about 77 µM; % is set by controls: 0 for no effect and ±100 for the full control effect
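Human PI5P4Kalpha with substrate in 0.038 M HEPES pH 7.4, 0.28 mM EGTA, 0.1% CHAPS, 5% DMSO; reaction started with 5 microM ATP (final), 60 min at room temperature. ADP formed read by ADP-Glo luminescence.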
PLK1 PBD block = PLK1 (human) polo-box domain binding inhibition | P53350 | AID 720504 | Potency, µM, without a hit: max response, negative = inhibition, actives largely listed as inhibitors | Plk1 PBD binding of FITC phosphopeptide, fluorescence polarization | actives 2.8% (n = 360,000); note: potency is the fitted concentration of half-maximal effect; series mostly up to about 57 µM; % is set by controls: 0 for no effect and ±100 for the full control effect; nearly all actives have a fitted effect of over 65% in size
Rango release inh = inhibitors of RanGTP-induced Rango-importin beta complex dissociation | O95149+P62826 | Biochemical FRET Rango-importin beta, RanGTP-induced dissociation | Potency, µM (highest dose often 46.1 µM), without a hit: at the highest dose activity change, negative = inhibition | actives 0.071% (n = 340,000) | AID 540253; calls by dose curve; note: potency is the fitted concentration of half-maximal effect; % of control where 0% means no effect; nearly all actives have a fitted effect of over 45% in size
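Rango FRET biosensor (snurportin-1 IBB flanked by N-terminal EYFP and C-terminal CFP10) at 0.1 uM, with 0.25 uM importin beta in PBS, 1mM DTT, 0.02% Tween-20, 0.1% BSA. 0.6 uM Ran, 2mM GTP and 0.2 uM RCC1 were then added for 45 min at room temperature. Inhibition read as loss of FRET rise.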
The depositor's hits bear a star; [ ] = another dose, or the depositor's remark. Unless noted, calls come from the whole dose curve; as a rule, active = well fitted curve in the direction sought with a large enough effect; inconclusive = small, poorly fitted or top-dose-only effect, or another doubt; inactive = no such curve, though single readings can be large; an effect the other way counts as inactive or inconclusive.

How did CC(=O)CC(c1ccccc1)c1c(O)c2cc(O)ccc2oc1=O (stereo not given) do in these assays?
VDR inhibitor: -3%; KAT2A inh: 28%

What do the screens show for `C=CCN1CC[C@]23c4c5ccc(O)c4O[C@@H]2/C(=N/N=C2\CC[C@@]4(O)C6Cc7ccc(O)c8c7[C@@]4(CCN6CC=C)[C@@H]2O8)CC[C@@]3(O)C1C5`?
VDR inhibitor: 1%; KAT2A inh: -2%

Results for CN1Cc2ccccc2[C@@H]2c3cccc4[nH]cc(c34)C[C@H]21 ?
VDR inhibitor: 14µM*; KAT2A inh: -17%

What do the screens show for `COc1ccccc1N1C(=O)NC(=O)/C(=C\c2cnn(-c3ccccc3)c2)C1=O`?
Rango complex inh: -2%; VDR inhibitor: inconclusive; KAT2A inh: -3%; PI5P4Ka inh: inconclusive; PLK1 PBD block: 3.4µM*; Rango release inh: 2%

What do the screens show for `NCCc1cc(O)c(O)cc1O`?
Rango complex inh: inconclusive; VDR inhibitor: 89µM*; KAT2A inh: inconclusive; PI5P4Ka inh: -76*; PLK1 PBD block: 15µM*; Rango release inh: inconclusive

How did C/C(O)=C1\C(=O)[C@@H]2[C@H]3c4c[nH]c5cccc(c45)C[C@H]3C(C)(C)N2C1=O do in these assays?
VDR inhibitor: inconclusive; KAT2A inh: -4%

Results for c1cnc(N2CCC3(CCNCC3)CC2)nc1 ?
VDR inhibitor: inconclusive; KAT2A inh: -4%

What do the screens show for `CCCCC/C=C\C/C=C\C/C=C\C/C=C\CCCC(=O)NCCCl`?
VDR inhibitor: 27%; KAT2A inh: 0%

Results for COc1ccccc1C=C1C(=O)NC(=S)NC1=O ?
Rango complex inh: 7%; VDR inhibitor: 45µM*; PI5P4Ka inh: -86*; PLK1 PBD block: 24µM*; Rango release inh: -4%

Results for CCOc1ccc2nc(N=Nc3c(O)[nH]c(=S)[nH]c3=O)sc2c1 ?
Rango complex inh: inconclusive; VDR inhibitor: -5%; KAT2A inh: -11%; PI5P4Ka inh: -80*; PLK1 PBD block: -28%; Rango release inh: 6%

How did COP(=O)(OC)[C@@H](O)C(Cl)(Cl)Cl do in these assays?
VDR inhibitor: -1%; KAT2A inh: 4%[21.4 µM]

Results for CN[C@@H]1C[C@H](c2ccc(Cl)c(Cl)c2)c2ccccc21 ?
VDR inhibitor: inconclusive; KAT2A inh: -10%

How did CCOc1cccc(N2C(=O)/C(=C/c3ccco3)C(=O)NC2=S)c1 do in these assays?
Rango complex inh: inconclusive; VDR inhibitor: inconclusive; KAT2A inh: inconclusive; PI5P4Ka inh: -93*; PLK1 PBD block: 12µM*; Rango release inh: 0%

How did COc1cc(/C=C2/C(=O)NC(=O)N(c3ccccc3)C2=O)ccc1O do in these assays?
Rango complex inh: inconclusive; VDR inhibitor: -13%; KAT2A inh: 0%; PI5P4Ka inh: -59*; PLK1 PBD block: 8.4µM*; Rango release inh: -25%

What do the screens show for `Cc1cc(-c2n[nH]c(=S)n2CC(C)C)cs1`?
Rango complex inh: -3%; VDR inhibitor: -13%; KAT2A inh: 1%; PI5P4Ka inh: -4; PLK1 PBD block: -25%; Rango release inh: 12%

Results for C=CC[C@]1(O)CC[C@H]2[C@@H]3CCC4=CC(=O)CCC4=C3C=C[C@@]21C ?
VDR inhibitor: inconclusive; KAT2A inh: -19%

How did CCOC(=O)C1CCN(/C=C2/C(=O)NC(=O)N(c3ccc(OCC)cc3)C2=O)CC1 do in these assays?
Rango complex inh: 0%; VDR inhibitor: 3%; KAT2A inh: -1%; PLK1 PBD block: -13%; Rango release inh: -1%

What do the screens show for `CC(C)COc1ccc(Cc2c(O)[nH]c(=S)[nH]c2=O)cc1`?
Rango complex inh: 5%; VDR inhibitor: -23%; KAT2A inh: inconclusive; PI5P4Ka inh: -52*; PLK1 PBD block: 27µM*; Rango release inh: 2%

What do the screens show for `CC(=O)C[C@@H](c1ccccc1)c1c(O)c2ccccc2oc1=O`?
VDR inhibitor: -3%; KAT2A inh: -13%

What do the screens show for `CC(=O)Nc1c2sscc-2n(C)c1=O`?
VDR inhibitor: 40µM*; KAT2A inh: -6%

What do the screens show for `Oc1ccc(/C=N/NP(=S)(c2ccccc2)c2ccccc2)c(O)c1O`?
Rango complex inh: 4%; VDR inhibitor: -15%; KAT2A inh: -9%; PI5P4Ka inh: -51*; PLK1 PBD block: 11µM*; Rango release inh: 9%

What do the screens show for `C[C@@H]1Cc2c(Cl)cc(C(=O)N[C@@H](Cc3ccccc3)C(=O)O)c(O)c2C(=O)O1`?
VDR inhibitor: 0%; KAT2A inh: -8%

Results for O=c1[nH]c(=S)n(-c2cccc(Cl)c2)c(O)c1/C=N/N1CCOCC1 ?
Rango complex inh: inconclusive; VDR inhibitor: 4%; KAT2A inh: 29%; PI5P4Ka inh: -25; PLK1 PBD block: -8%; Rango release inh: inconclusive

What do the screens show for `Cc1cccc(N2C(=O)NC(=O)/C(=C\c3ccc(N4CCOCC4)cc3)C2=O)c1`?
Rango complex inh: 0%; VDR inhibitor: -11%; KAT2A inh: -6%; PI5P4Ka inh: inconclusive; PLK1 PBD block: 9.5µM*; Rango release inh: 17%

What do the screens show for `Nc1cc2nc3ccccc3nc2cc1N`?
Rango complex inh: inconclusive; VDR inhibitor: 3%; KAT2A inh: -25%; PI5P4Ka inh: -28; PLK1 PBD block: 6.7µM*; Rango release inh: inconclusive

How did Cn1cccc1-c1cccnc1 do in these assays?
VDR inhibitor: 3%; KAT2A inh: -11%

What do the screens show for `C[CH2][Hg][S]c1ccccc1C(=O)O`?
Rango complex inh: 1%; VDR inhibitor: 79µM*; KAT2A inh: inconclusive; PI5P4Ka inh: 22; PLK1 PBD block: 2.7µM*; Rango release inh: 2%

What do the screens show for `Cc1ccc(N2C(=O)NC(=O)/C(=C\c3ccc([N+](=O)[O-])o3)C2=O)cc1`?
KAT2A inh: -23%

How did C[C@]12CCC3C(CCC4=C(Cl)C(=O)CC[C@@]43C)C1CCC2O (stereo not given in full) do in these assays?
VDR inhibitor: inconclusive; KAT2A inh: -1%

High-throughput results as filed in PubChem BioAssay.
